FLuc counter = inhibits or activates purified firefly luciferase, miR-21 counter-screen | AID 588342 | purified FLuc, Km substrates, luminescence inhibition | P08659 | Potency, µM (top dose mostly 57.5 µM), usual class: inhibitors | 360,000 tested, 6.9% active; note: nearly all actives have a fitted effect of over 55% in size
Target sequence (P08659 whole entry, looked up): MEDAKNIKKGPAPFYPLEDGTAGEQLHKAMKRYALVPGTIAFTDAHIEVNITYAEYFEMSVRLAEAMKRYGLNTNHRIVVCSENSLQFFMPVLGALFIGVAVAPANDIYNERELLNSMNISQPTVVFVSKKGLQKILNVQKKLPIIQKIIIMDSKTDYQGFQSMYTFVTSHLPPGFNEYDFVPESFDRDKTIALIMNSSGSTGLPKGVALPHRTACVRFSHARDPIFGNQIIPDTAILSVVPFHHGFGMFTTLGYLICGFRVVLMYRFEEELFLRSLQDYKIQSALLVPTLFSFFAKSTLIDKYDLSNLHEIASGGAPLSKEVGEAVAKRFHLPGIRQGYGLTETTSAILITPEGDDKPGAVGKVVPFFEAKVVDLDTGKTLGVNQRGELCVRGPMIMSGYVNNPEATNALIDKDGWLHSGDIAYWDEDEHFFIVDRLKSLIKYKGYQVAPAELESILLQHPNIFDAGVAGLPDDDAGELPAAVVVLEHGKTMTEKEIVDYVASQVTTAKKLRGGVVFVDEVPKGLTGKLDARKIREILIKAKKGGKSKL
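Purified P. pyralis luciferase (10nM final) with 10uM D-luciferin and 10uM ATP (Km levels) in 50mM Tris acetate pH 7.5, 10mM Mg acetate, 0.01% Tween-20, 0.05% BSA; qHTS 6-point titration, ~60 µM downward; luminescence read.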
SMN2 splice enh = enhancers of SMN2 splice variant expression; AID 1458; Potency, µM (doses to about 46.1 µM), usual class: activators; HEK293 SMN2-luciferase splicing reporter, luminescence, 30-36 h; 210,000 tested, 2.8% active; note: nearly all actives have a fitted effect of over 55% in size
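HEK293 cells carry an SMN2 […]–luciferase reporter in which exon 7 inclusion puts luciferase in frame. Cells were plated 10-12 h before compound addition, then incubated 30-36 h at 37C. ONE-Glo luminescence was read; sodium butyrate at 4.5 mM final served as control.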
Rab9 prom act = Rab9 promoter activation. AID 485297. Huh7 Rab9 promoter-luciferase reporter, luminescence, 24 h. Potency, µM (series often up to 9.22 µM), actives largely listed as activators. 320,000 tested, 2.8% active; note: nearly all actives have a fitted effect of over 60% in size
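Luminescence read-out: Huh7 cells stably expressing Rab9-luciferase, treated 24 h with compound at 37 °C, then lysed with luciferase reagent for 10 min at ambient before reading.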
NPC1 prom act = activates the NPC1 promoter; Huh7 NPC1 promoter luciferase reporter, 24 h; Potency, µM (titrated, usually from 9.22 µM), usual class: activators; 320,000 tested, 2.4% active; AID 485313; note: nearly all actives have a fitted effect of over 60% in size
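Stably transfected Huh7 (NPC1 promoter→luciferase), 1500 cells/well in Opti-MEM + 10% FBS, 2 h settle, then compound 24 h at 37 °C. Luminescence after 10 min with Amplite reagent.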
ELG1 genotoxic = genotoxicity induction in ELG1-luciferase HEK293T cells | HEK293T ELG1-luciferase reporter, luminescence, 16 h | Potency, µM (highest dose often 46 µM), usual class: activators | 330,000 tested, 1.3% active | AID 504466; note: nearly all actives have a fitted effect of over 60% in size
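DMSO vehicle served as control against compound-treated ELG1-luciferase HEK293T cells; exposure lasted 16 hr at 37 °C and 5% CO2, followed by ONE-Glo luminescence detection after 30 min.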
Large screens that a line does not name were inactive. This is a sample that favours compounds with a hit; in the whole collection about 7.4% have one here. Calls come from the whole dose curve; as a rule, active = well fitted curve in the direction sought with a large enough effect; inconclusive = small, poorly fitted or top-dose-only effect, or another doubt; inactive = no such curve, though single readings can be large; an effect the other way counts as inactive or inconclusive.

Cc1ccc(C(=O)CSc2ncc3c(n2)-c2ccccc2N(Cc2ccc(Cl)cc2)S3(=O)=O)cc1	none (no result: SMN2 splice enh, Rab9 prom act, NPC1 prom act, ELG1 genotoxic)
CCOC(=O)c1cccc(Nc2nc(C)cc(C)n2)c1	FLuc counter inconclusive, SMN2 splice enh inconclusive, Rab9 prom act 4.5µM, NPC1 prom act inconclusive
COC(=O)c1c(Oc2ccc(OC)cc2)nnc(-c2ccccc2)c1-c1ccccc1	none (no result: Rab9 prom act, NPC1 prom act, ELG1 genotoxic)
O=C1NC(=O)/C(=C\c2ccc(OCc3cccc(C(=O)O)c3)c(Cl)c2)N1	FLuc counter 0.601µM, SMN2 splice enh 11.2µM, Rab9 prom act 2.24µM, NPC1 prom act inconclusive
Cc1sc2c(c1C)c(=O)n(-c1ccc(Cl)cc1)c(=O)n2Cc1cc(=O)n2cc(Br)ccc2n1	none (no result: Rab9 prom act, NPC1 prom act, ELG1 genotoxic)
COc1ccc(OC)c(NC(=O)Nc2nnc(N3CCC(C)CC3)s2)c1	FLuc counter 23.9µM
CC(=O)Nc1ccc(S(=O)(=O)NC2(C(F)(F)F)C(=O)Nc3c2c(=O)[nH]c(=O)n3-c2cccc(Cl)c2)cc1 (configuration not stated)	none (no result: Rab9 prom act, NPC1 prom act, ELG1 genotoxic)
COc1ccc(C(CNC(=O)c2ccc(-c3nc4ccccc4s3)o2)N2CCCC2)cc1 (configuration not stated)	FLuc counter 19µM (no result: SMN2 splice enh)
O=C(/C=C/c1ccc(Br)cc1)c1ccc(NC2=NCCCS2)cc1	FLuc counter inconclusive (no result: SMN2 splice enh)
COc1cccc(C(=O)Oc2ccccc2/C=C\C(=O)c2cc3ccccc3o2)c1	FLuc counter inconclusive, Rab9 prom act inconclusive, NPC1 prom act 2.82µM
O=C(CC1CCCC1)Nc1nc2ccccc2[nH]1	FLuc counter 9.5µM, SMN2 splice enh 13µM, Rab9 prom act 2.8µM, NPC1 prom act 3.5µM, ELG1 genotoxic 16µM
C=C(C)C(=O)OCCCCCC	none (no result: FLuc counter, Rab9 prom act, NPC1 prom act, ELG1 genotoxic)
CCN(CC)CCOC(=O)c1ccc(NC(=O)c2nn(-c3ccc(C)cc3)c(=O)c3c2c2ccccc2n3C)cc1	none (no result: Rab9 prom act, NPC1 prom act, ELG1 genotoxic)
O=C(NCc1cccc(Cl)c1)c1ccc2c(Cl)c3c(nc2c1)CCCC3	none (no result: Rab9 prom act, NPC1 prom act, ELG1 genotoxic)
Cc1sc2ncn(CC(=O)N3CCN(c4ccc(Cl)cc4)CC3)c(=O)c2c1S(=O)(=O)N1CCN(c2ncccn2)CC1	none (no result: Rab9 prom act, NPC1 prom act, ELG1 genotoxic)
O=C(Nc1nnc(C(F)(F)F)s1)c1cccnc1	FLuc counter 12µM, SMN2 splice enh 11.2µM, Rab9 prom act 4.47µM, NPC1 prom act inconclusive
COc1cc(/C=C2/C(=O)NN(c3cccc(F)c3)C2=O)ccc1OC(=O)c1ccco1	FLuc counter 24µM
O=C(CCNC(=O)c1ccc(Br)cc1)Nc1cccc(S(=O)(=O)N2CCCC2)c1	none (no result: SMN2 splice enh)
COc1ccccc1OCCSc1nc2ccccc2n1CC(=O)N1CCOCC1	none (no result: SMN2 splice enh, Rab9 prom act, NPC1 prom act, ELG1 genotoxic)
Cc1ccc(N=Nc2c(C)[nH]n(-c3ccccc3)c2=O)c(C)c1	none (no result: SMN2 splice enh)
CC(C)(C[C@@]1(C)NC(=O)NC1=O)OCc1ccccc1	none (no result: FLuc counter, Rab9 prom act, NPC1 prom act, ELG1 genotoxic)
COc1ccc(CSc2nc3ccncc3n2CC(=O)Nc2cc(C)cc(C)c2)cc1	FLuc counter 2.4µM, SMN2 splice enh inconclusive (no result: Rab9 prom act, NPC1 prom act, ELG1 genotoxic)
Cc1cccc(NC(=O)CCNC(=O)c2ccc(Br)cc2)c1	FLuc counter 13µM, Rab9 prom act inconclusive, ELG1 genotoxic inconclusive (no result: SMN2 splice enh)
Cc1ccc(NC(=O)c2ccc(OCC3CCCO3)cc2)c(C)c1 (configuration not stated)	FLuc counter inconclusive, SMN2 splice enh inconclusive, Rab9 prom act inconclusive
Cc1ccc(OCCSc2nc3ccc(NC(=O)c4cccs4)cc3s2)cc1	none (no result: SMN2 splice enh, Rab9 prom act, NPC1 prom act, ELG1 genotoxic)
CCOc1ccc(NC(=NCc2ccc3c(c2)OCO3)SC2CC(=O)N(c3ccc(OCC)cc3)C2=O)cc1 (configuration not stated)	SMN2 splice enh 22µM, Rab9 prom act inconclusive, NPC1 prom act inconclusive, ELG1 genotoxic inconclusive
COc1cccc2c1nc(C)c1cc(C)oc12	FLuc counter 21µM, SMN2 splice enh inconclusive, ELG1 genotoxic inconclusive
COc1ccc(C(=O)c2cn(Cc3ccc(F)cc3)c3ccc(C)cc3c2=O)cc1	none (no result: Rab9 prom act, NPC1 prom act, ELG1 genotoxic)
N#C/C(=C\c1ccccc1)c1nc2ncccc2[nH]1	FLuc counter 13.5µM
Cc1cc(C(=O)Nc2ccc(OCc3ccccc3)cc2)c(C)o1	FLuc counter 16.9µM, SMN2 splice enh inconclusive, Rab9 prom act inconclusive, NPC1 prom act inconclusive, ELG1 genotoxic inconclusive
COc1ccc(OCC(=O)NCc2ccc3c(c2)CCN3C(=O)c2cccc(C)c2)cc1	none (no result: SMN2 splice enh, Rab9 prom act, NPC1 prom act, ELG1 genotoxic)
CCN(C(=O)Cn1c(SCC(=O)Nc2ccc(OC)cc2)nc2ccccc21)c1cccc(C)c1	none (no result: SMN2 splice enh, Rab9 prom act, NPC1 prom act, ELG1 genotoxic)
N#Cc1ccc(NC(=O)COCc2cc(-c3ccc4c(c3)OCO4)on2)cc1	none (no result: SMN2 splice enh, Rab9 prom act, NPC1 prom act, ELG1 genotoxic)
CCOc1ccccc1CNC(=O)C1CCN(C(=O)N2CCOc3ccc(Cl)cc32)CC1	none (no result: SMN2 splice enh, Rab9 prom act, NPC1 prom act, ELG1 genotoxic)

Screening data as filed in PubChem.
